Experimental data: PMC4336329 (PLoS ONE, 2015)
Screen size: about 310,000 compounds; about 14,000 (4.5%) showed an effect of 50% or more. The effect is printed as a negative number. The list comes from a sample in which strong results are over-represented; it also holds similar structures and randomly drawn compounds.

These compounds were tested against human ether-à-go-go-related gene (hERG) potassium channel (human, UniProt Q12809) (assay: primary screen, population patch clamp on CHO cells stably expressing hERG; higher = less effect of the substance).
human ether-à-go-go-related gene (hERG) potassium channel, sequence (Q12809 whole entry, looked up): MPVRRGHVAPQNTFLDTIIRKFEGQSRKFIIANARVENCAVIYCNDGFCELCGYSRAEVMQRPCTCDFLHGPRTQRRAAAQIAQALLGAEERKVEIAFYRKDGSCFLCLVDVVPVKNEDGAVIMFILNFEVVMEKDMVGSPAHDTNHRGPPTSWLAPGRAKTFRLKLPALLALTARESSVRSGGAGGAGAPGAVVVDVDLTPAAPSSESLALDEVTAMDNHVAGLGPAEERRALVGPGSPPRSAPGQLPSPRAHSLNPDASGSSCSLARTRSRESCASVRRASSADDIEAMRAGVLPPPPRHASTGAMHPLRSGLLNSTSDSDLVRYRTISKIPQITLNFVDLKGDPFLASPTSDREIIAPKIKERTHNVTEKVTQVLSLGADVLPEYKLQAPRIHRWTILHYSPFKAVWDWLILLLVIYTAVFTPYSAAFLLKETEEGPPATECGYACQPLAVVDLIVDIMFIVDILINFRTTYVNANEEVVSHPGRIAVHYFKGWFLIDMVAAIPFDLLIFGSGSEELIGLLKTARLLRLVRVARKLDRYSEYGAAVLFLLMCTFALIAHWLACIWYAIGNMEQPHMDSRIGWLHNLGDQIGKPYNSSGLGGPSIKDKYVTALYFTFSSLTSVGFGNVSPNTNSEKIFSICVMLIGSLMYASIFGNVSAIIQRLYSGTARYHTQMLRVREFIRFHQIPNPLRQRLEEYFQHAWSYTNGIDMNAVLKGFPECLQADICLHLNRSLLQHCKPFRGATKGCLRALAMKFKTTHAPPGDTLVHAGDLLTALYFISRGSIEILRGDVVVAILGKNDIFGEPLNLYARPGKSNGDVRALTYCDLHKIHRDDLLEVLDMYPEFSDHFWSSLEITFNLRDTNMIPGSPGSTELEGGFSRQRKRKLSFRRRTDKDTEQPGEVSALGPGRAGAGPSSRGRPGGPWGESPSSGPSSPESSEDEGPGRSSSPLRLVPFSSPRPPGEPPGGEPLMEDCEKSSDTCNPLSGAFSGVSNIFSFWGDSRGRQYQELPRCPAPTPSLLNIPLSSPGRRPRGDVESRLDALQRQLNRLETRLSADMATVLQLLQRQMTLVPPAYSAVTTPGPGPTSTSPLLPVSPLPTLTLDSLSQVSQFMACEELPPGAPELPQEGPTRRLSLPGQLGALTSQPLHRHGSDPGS
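Also: peak tail current of the secondary pulse compared with the same well before compound.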

SMILES | hERG current change (%, negative = inhibition) at 10uM
Cc1cc(C)c(NC(=O)Cn2cc3c(n2)CCCC3)c(C)c1 | 10.4%
CCC(C)NC(=S)Nc1ccc(C(=O)OC)cc1 (centres unmarked) | 15%
CCN(CC)c1ccc(CNc2nc3ccccc3n2CCN2CCCCC2)cc1 | -74.5%
CCOc1ccc2nc(NC(=O)C3CCN(C(=O)c4ccco4)CC3)sc2c1 | 10.1%
CCc1nn(C(C)C(=O)NCCN2CCN(c3cccc(C)c3C)CC2)c(=O)c2cc3occc3n12 (centres unmarked) | -65.3%
CCOc1ccc(N(C(=O)c2cnsn2)C(C(=O)NC2CCCCC2)c2ccncc2)cc1 (centres unmarked) | -69.4%
Cc1c(C)n(CC(O)CNc2ccccc2)c2ccccc12.O=C(O)C(=O)O (centres unmarked) | 23.1%
CCCN1Cc2cccc(C(=O)NC(CC(=O)OCC)c3ccc(OC(C)C)cc3)c2C1=O (centres unmarked) | -37.6%
CC(=O)/C=C(\C)N=Nc1c(O)[nH]c2ccccc12 | 5.48%
COC(=O)C1=C(c2c(C)noc2C)C[C@@H]2CC[C@H]1N2C(=O)NCCO | 20%
COc1ccc2cc(CN(Cc3cccs3)Cc3nnnn3Cc3ccccc3)c(=O)[nH]c2c1 | -11.3%
Cc1cc(C)cc(C(=O)N2CCN(Cc3ccc4c(c3)OCO4)CC2)c1 | -20.1%
COCn1ccnc1C(O)(c1ccc(OC)cc1)c1ccc(OC)cc1 | 9.69%
O=C(Nc1ccc(OC(F)F)cc1)c1cc(S(=O)(=O)N2CCOCC2)ccc1F | -31.3%
Cc1ccc(C(=O)NCCSC2CCCCC2)cc1S(=O)(=O)Nc1ccccc1 | -2.9%
Cc1ccc(OCc2nnc(SCC(=O)Nc3ccc4c(c3)OCCO4)n2Cc2ccco2)cc1 | 6.31%
O=C(O)c1ccccc1C(=O)NCCCCCCNC(=O)c1ccccc1C(=O)O | 7.63%
CCOC(=O)c1ccc2c(c1)n(CCO)c(C)[n+]2CC.[I-] | 10.6%
O=C(NCc1ccccc1)c1ccc[n+]([O-])c1 | 30.8%
C[C@]12CCC3C(CC[C@H]4CC(O)CC[C@]34C)C1CC/C2=N/O (some centres unmarked) | 13.3%
O=S(=O)(NCc1ccco1)c1cccc2cccnc12 | -22.3%

SMILES | hERG current change (%, negative = inhibition) at 10uM
CS(=O)(=O)NC1c2cccc3cccc(c23)C1Sc1nncn1/N=C/c1ccco1 (centres unmarked) | -21.1%
Cc1[nH][nH]c(=O)c1C(c1ccc(-c2cccc(C(=O)O)c2)o1)c1c(C)[nH][nH]c1=O | 19.2%
S=C(NC1CCCC1)N1CCN(c2ccc(Cl)cc2)CC1 | -13.6%
O=c1[nH]c(CSc2nnc(-c3ccncc3)n2Cc2ccco2)nc2ccccc12 | -58.2%
CC(C)CC(=O)Nc1ccnn1C1CCN(C(=O)c2ccc(Cl)cc2F)CC1 | -30.4%
C#CCOCCOCCOCCNc1nc(N2CCN(C(=O)CCCCCCCCCCNC(=O)[C@H](CCC(=O)O)n3cc(CCCCCN)nn3)CC2)nc(N2CCN(C(=O)CCCCCCCCCCNC(=O)[C@@H]([C@H](C)O)n3cc(C)nn3)CC2)n1 | 20.1%
CSc1ccc(CN2CCCC(N3CCN(c4ccccc4)CC3)C2)cc1 (centres unmarked) | -64.2%
CN(CCNC(=O)c1cc2c(-c3ccccc3F)nn(C)c2s1)C1CCCCC1 | -50.8%
CCn1c(SCC(=O)Nc2nc3c(s2)CCCC3)nnc1-c1ccccc1 | -56.2%
COc1ccc(OCC(=O)N2CCN(C(=O)c3ccco3)CC2)cc1 | -32.3%
COc1ccc(-c2nn(-c3ccccc3)cc2/C=C2/SC(=S)N(Cc3ccco3)C2=O)c(C)c1 | 8.73%
O=C(O)c1ccn(CSc2cc(Cl)ccc2Cl)n1 | 5.46%
NC(=O)C[n+]1cccc2ccccc21.[I-] | 9.16%
COc1c(S(=O)(=O)NCCN2CCOCC2)ccc(Cl)c1Cl | -16.3%
O=C(c1cccc(C(F)(F)F)c1)C1CCCN(C(=O)C2CCOCC2)C1 (centres unmarked) | -51.3%
COc1ccc(/C=N/NC(=O)c2ccccc2OC)cc1COc1ccccc1[N+](=O)[O-] | 8.94%
CC(C)(C)OC(=O)N1CC(O)CC1C(=O)OCC(=O)c1ccc(-c2ccccc2)cc1 (centres unmarked) | 32%
Cc1ccc(OCC(O)CN2CCOCC2)c(C)c1.Cl (centres unmarked) | 20.2%
C[C@H]1CN(C2CCCCC2)C(=O)[C@@H]1CC(=O)NCc1ccccc1 | -6.72%
O=C(CN1CCN(Cc2ccccc2)CC1)Nc1cccc(Cl)c1 | -60.7%
CCCCc1nc(Cl)c(C#N)c2c1CSC(C)(C)C2 | -13.1%

SMILES | hERG current change (%, negative = inhibition) at 10uM
CCOc1ncccc1C(=O)OCC(=O)c1ccccc1Br | 0.975%
CCN(CC)S(=O)(=O)c1ccc2c(c1)N(CC(=O)N(CCc1ccncc1)C(C)C)C(=O)CO2 | -53.3%
Cn1nc(C(=O)NNC(=O)CCc2ccccc2Cl)c2ccccc2c1=O | -53.9%
N=c1oc2ccccc2cc1C(=O)Nc1ccc(F)cc1 | 16.5%
COc1ccc(/C=C(\NC(=O)c2ccc(C)cc2)C(=O)NCCCn2ccnc2)cc1OC | 8.48%
COc1ccc(Cl)cc1C(=O)OCC(=O)NCc1cccs1 | -28.1%
O=C(c1ccc(Cl)cc1)C1CCN(C(=O)c2ccccc2)CC1 | -34.3%
CSc1ccc(CNC(=O)C2CCC(=O)N(CCc3cccc(F)c3)C2)cc1 (centres unmarked) | -77.1%
CN(C)c1cccc(C(=O)Nc2ccc(N3CCOCC3)cc2)c1 | 2.06%
COc1ccc(N2C(=O)c3ccc(NC(C)=O)cc3C2=O)cc1 | 20.2%
CCOC(=O)c1[nH]c2ccc(OC)cc2c1NC(=O)c1ccc2c(c1)OCO2 | 17.1%
Cc1ccc(S(=O)(=O)N2[C@@H](c3ccccc3)C(C(=O)O)=CC[C@H]2c2ccc(Cl)cc2)cc1 | 18.6%
CCc1c(C)nc2ncnn2c1N1CCC(C(=O)NCc2ccc3c(c2)OCO3)CC1 | -68.7%
CC1CN(CCCCSc2ccccc2)CC(C)O1.Cl (centres unmarked) | -8.71%
CCCc1nn(C(=O)c2ccccc2)c2c1C(=O)CC(C)(C)C2 | 11.5%
N/C(=N\S(=O)(=O)c1ccccc1)c1ccc([N+](=O)[O-])cc1 | -30%
O=[N+]([O-])c1ccccc1Sc1nccn1Cc1ccccc1 | -21.6%
CCc1nnc(NC(=O)CSc2nnc(COc3ccccc3C)o2)s1 | 15.2%
O=C(N/C(=C\c1ccc([N+](=O)[O-])cc1)C(=O)N1CCOCC1)c1cccc(Br)c1 | -74.2%
N/C(=N\[N+](=O)[O-])N1CCN(C(=O)c2ccccc2)CC1 | 24.8%
COc1ccc(C(=O)NNC(=O)CCn2nnc(-c3ccc(Cl)cc3)n2)cc1OC | 19%

SMILES | hERG current change (%, negative = inhibition) at 10uM
CCOC(=O)c1c(C)[nH]c(C2=NNC(=NC3CC3)SC2)c1C | -30.1%
CCCC(=O)Nc1nnc(CC(=O)N2CCCC2)s1 | 7.72%
CCCC(C)C1(CC)C(=O)NC(=O)N=C1N (centres unmarked) | -76.5%
CCNCC(O)c1cccc(O)c1 (centres unmarked) | 20.8%
CC1CC1C(=O)OCc1cc(=O)n2cc(Br)ccc2n1 (centres unmarked) | -16.2%
CC(C)(C)C(=O)N1CCN(CCN2C(=O)c3cccc4cccc(c34)C2=O)CC1 | 3.09%
CCOC(=O)c1c(CN(C)C)n(-c2ccc(C)cc2)c2cc(Br)c(O)cc12 | -35.8%
O=C(c1cc(-c2ccccc2)n[nH]1)N1CCc2c([nH]c3ccccc23)C1c1ccccn1 (centres unmarked) | 14.5%
O=C(NCc1ccc(Cl)cc1)c1ccc(CS(=O)Cc2cccc(Cl)c2)o1 (centres unmarked) | -53.5%
COc1ccc(/C(O)=C2\C(=O)C(=O)N(CCN(C)C)C2c2cc(OC)c(OC)c(OC)c2)c(C)c1 (centres unmarked) | 3.79%
Cl.O=C(CN1CCN(C2CCCCC2)CC1)Nc1cccc2ccccc12 | -31.2%
CC(=O)Nc1ccc(CN2CCc3c([nH]c4ccccc34)C2c2ccccn2)cc1 (centres unmarked) | -38.5%
CC(=O)COc1ccc2c3c(c(=O)oc2c1C)CCCCC3 | -8.54%
CC(C)=NNC(=O)c1c(O)c2ccccc2[nH]c1=O | -20%
CN(CC(=O)Nc1ccc(Cl)cc1F)C1CCS(=O)(=O)C1 (centres unmarked) | -20.6%
O=C(CNC(=O)c1ccccc1F)OCc1csc(-c2ccccc2)n1 | 14.6%
CS(=O)(=O)c1ccc(NCC2CCCO2)c([N+](=O)[O-])c1 (centres unmarked) | 9.48%
CCC(=O)N1CCN(c2ccc(NC(=S)NC(=O)COc3ccccc3)cc2)CC1 | -21.6%
Cn1c(NN)nc2sc3c(c2c1=O)CC(C)(C)OC3 | 9.89%
CCOc1ccccc1N1C(=O)NC(=O)/C(=C/c2ccc3c4c(cccc24)CC3)C1=O | 2.74%
